NOD2-RIPK2 inh – NOD2-RIPK2 protein interaction inhibition; CHO BLA complementation NOD2-RIPK2, CCF4 ratio; inhibition, % at 4.98 µM; O43353; actives 0.38% (n = 360,000); in the data active = inhibition above about 21%;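 note: 0% = vehicle only and 100% = reference blocker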
Target sequence (O43353 whole entry, looked up): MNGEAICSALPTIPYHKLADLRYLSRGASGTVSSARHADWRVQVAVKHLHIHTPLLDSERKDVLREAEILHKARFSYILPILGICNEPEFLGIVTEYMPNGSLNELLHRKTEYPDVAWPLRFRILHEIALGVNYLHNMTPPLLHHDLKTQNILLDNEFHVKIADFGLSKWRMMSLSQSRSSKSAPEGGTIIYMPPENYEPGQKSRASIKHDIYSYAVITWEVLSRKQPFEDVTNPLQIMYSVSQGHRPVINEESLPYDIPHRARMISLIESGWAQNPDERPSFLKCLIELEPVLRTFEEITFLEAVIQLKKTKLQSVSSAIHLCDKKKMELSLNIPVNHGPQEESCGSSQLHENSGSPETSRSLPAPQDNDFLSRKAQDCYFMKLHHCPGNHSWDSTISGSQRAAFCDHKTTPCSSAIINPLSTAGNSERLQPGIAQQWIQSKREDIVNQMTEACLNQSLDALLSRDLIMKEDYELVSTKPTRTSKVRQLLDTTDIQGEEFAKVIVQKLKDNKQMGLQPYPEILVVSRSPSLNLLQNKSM
TLR9-MyD88 inh – TLR9-MyD88 interaction inhibition | Q9NR96+Q99836 | CHO BLA complementation TLR9-MyD88, CCF4 FRET ratio | inhibition, % at 4.98 µM | actives 0.21% (n = 340,000) | AID 504734;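 active = inhibition above the mean over all tested compounds plus 3 SD, cut at about 21% in these data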;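 note: 0% = DMSO only wells and 100% = clavulanate BLA inhibitor control wells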
TLR4-MyD88 BLA – TLR4-MyD88 interaction inhibition in cells | O00206+Q99836 | HeLa CL3-4 TLR4/MyD88 BLA complementation, FRET ratio | inhibition, % at 8.4 µM | actives 0.18% (n = 200,000) | AID 861; in the data active = inhibition above about 25%;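 note: 0% = vehicle and 100% = reference inhibitor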
ABCB6 inh MLPCN – human ABCB6 transporter inhibition; K562-ABCB6 porphyrin accumulation, flow cytometry, 1 h; active compounds read low; actives 0.19% (n = 360,000); AID 602162; fluorescence ratio to DMSO, % at 10 µM;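 active = fluorescence ratio to DMSO below 75%, the collection mean minus 3 SD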;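 note: signal is porphyrin accumulated inside mitochondria; 100% equals median channel fluorescence of DMSO control wells; lower ratio means ABCB6 inhibition with less porphyrin fluorescence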
Myeloid diff MLP – compounds promoting myeloid differentiation; ER-HoxA9 myeloid progenitors, lysozyme-GFP differentiation, flow cytometry; calls only at 10 µM; actives 1% (n = 360,000); AID 624256;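 active = normalized GFP-positive differentiation at or above the plate's own cutoff, the solvent-only control mean plus 3 SD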;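 note: cells exposed to compound for four days before flow analysis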
Myeloid diff CP1 – myeloid differentiation induction | shares compounds with Myeloid diff MLP | ER-HoxA9 myeloid progenitors, GFP/Mac1 double-positive flow | calls only | actives 2% (n = 2,300) | AID 651706;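 active = share of green or green-and-red cells above 9 and 9% in run 1 or 4 and 3% in run 2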
GFP autofluor – counter-screen for myeloid differentiation promoters: compound fluorescence; shares compounds with Myeloid diff MLP; ER-HoxA9 myeloid progenitors, no estrogen, GFP autofluorescence flow cytometry; vehicle wells 0%, positive control 100%; fluorescence response, % (concentration not given with the values); actives 7.4% (n = 2,300); AID 651707;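 active = over 5% cells positive for green fluorescent reporter, or over 2% positive for both it and APC stain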;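 note: range taken on the double positive population between DMSO and positive control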
Starred values were filed as active, the others as inactive; i = inactive; ? = inconclusive; · = no result shown; + = active, no number. An excerpt weighted towards active compounds, which were near 1.7% of everything screened.

SMILES | NOD2-RIPK2 inh | TLR9-MyD88 inh | TLR4-MyD88 BLA | ABCB6 inh MLPCN | Myeloid diff MLP | Myeloid diff CP1 | GFP autofluor
CCc1ccc(C(=O)NNC(=O)C2CSC3(C)CCC(=O)N23)cc1 (centres undefined) | -7.6 | -11.4 | · | 97.0 | i | · | ·
O=C(Oc1ccc(N(Cc2cccs2)C2=NS(=O)(=O)c3ccccc32)cc1)c1ccc(Cl)cc1 | 2.8 | -6.7 | 1.4 | 96.0 | i | · | ·
COc1ccc(OC)c(NC(=O)COC(=O)CN2C(=O)NC3(CCCC3)C2=O)c1 | -2.4 | -2.9 | · | 97.0 | i | · | ·
Oc1[nH]c2ccccc2c1/C=N/c1nccs1 | 7.2 | 9.8 | -3.3 | 119.0 | i | i | 2.3
CCOc1cc(C=C2C(=O)c3ccccc3C2=O)ccc1OCC(=O)Nc1ccc(C)cc1 | -5.8 | -2.3 | 0.1 | 97.0 | + | i | 0.0
CN(Cc1ccccc1)C(=O)c1cccc(NC(=O)Cc2cccc(NC(=O)C3CCN(C(=O)c4ccccc4)CC3)c2)c1 | -8.9 | 7.0 | · | 100.0 | i | · | ·
COc1cc2c(cc1OC)-c1cc3ccc4c(c3c[n+]1CC2)OCO4 | -10.3 | 0.0 | -1.3 | 290.0 | + | + | 0.7
CCCCCCN1CCN(C2CN(Cc3cn(Cc4ccc(C)cc4)nn3)S(=O)(=O)C2)CC1 (centres undefined) | 0.5 | · | · | 102.0 | i | i | 0.0
N=C1C(c2nc3ccccc3s2)=C(O)CN1Cc1ccco1 | -12.4 | 5.9 | -4.5 | 108.0 | + | i | 0.0
c1ccc(Cc2c(-c3ccccc3)nc3c4ccccc4ccn23)cc1 | -20.0 | -5.2 | · | 102.0 | + | i | 0.4
Cc1ccc(S(=O)(=O)N(C)C[C@H]2Oc3c(NC(=O)Nc4cccc5ccccc45)cccc3C(=O)N([C@@H](C)CO)C[C@@H]2C)cc1 | 6.5 | -14.3 | · | 96.0 | i | i | 0.0
COc1ccccc1C(=O)NC(=S)/C=C1/N(C)c2ccccc2C1(C)C | 0.3 | -4.1 | 2.4 | 723.0 | ? | · | ·
CCC1CCCCN1CCCNC(=O)c1ccc(CS(=O)(=O)c2ccccc2C)o1 (centres undefined) | 2.2 | 2.7 | · | 94.0 | i | · | ·
O=C(NCC1CCCCC1)c1cccc(-c2ccc(O)cc2)c1 | -0.1 | 1.3 | · | 104.0 | ? | · | ·
COc1cc(OC)c(OC)cc1/C=N/NC(=O)c1cc(-c2cccn2C)n[nH]1 | -5.3 | -2.6 | 5.9 | 95.0 | i | · | ·
C#CCOCCOCCOCCNc1nc(N2CCN(C(=O)CCCCCCCCCCNC(=O)[C@@H](CCC(=O)O)n3cc(CCCCCN)nn3)CC2)nc(N2CCN(C(=O)CCCCCCCCCCNC(=O)[C@H](CCCCN)n3cc(C[C@@H](C)CC)nn3)CC2)n1 | 3.5 | 6.1 | · | 97.0 | i | · | ·
O=[N+]([O-])c1ccccc1-c1ccc(C(=S)N2CCN(c3ccccc3)CC2)o1 | 6.5 | -16.9 | · | 98.0 | + | i | 0.4
COc1ccc(NS(=O)(=O)c2cc(NC(=O)c3ccc(=O)[nH]n3)ccc2C)cc1 | -0.4 | 4.3 | · | 95.0 | i | · | ·
COc1cccc(C(O)c2nc(-c3ccccc3C)cs2)c1 (centres undefined) | -16.1 | · | · | 101.0 | + | i | 0.3
CC(C)c1ccc(/C=C(\c2nc3ccccc3[nH]2)S(=O)(=O)c2ccccc2)cc1 | 12.7 | 7.0 | 8.6 | 93.0 | + | i | 0.0
COc1cc2c(cc1N/C=C(\C#N)c1nc(-c3ccc(F)cc3)cs1)oc1ccccc12 | 4.4 | 5.2 | · | 114.0 | + | i | 7.2*
COc1ccc(F)cc1-c1cc(NC(C)=O)c2ncc(-c3cc(OC)c(OC)c(OC)c3)n2c1 | -11.1 | · | · | 103.0 | + | i | 0.0
COc1ccc(Nc2c[nH]c(=O)[nH]c2=O)cc1 | -5.5 | -1.6 | · | 98.0 | i | · | ·
CCOc1cccc(/C=N/NC(=O)c2cc(-c3cccn3C)n[nH]2)c1O | -8.7 | 8.1 | 5.8 | 98.0 | + | i | 0.0
O=C(CSc1ccc([N+](=O)[O-])cn1)Nc1ccc2c(c1)OCO2 | -0.1 | 3.6 | · | 96.0 | i | · | ·
NC(=S)Nc1cccc2cc3ccccc3cc12 | 4.7 | 7.7 | 10.8 | 135.0 | + | i | 13.6*
COc1ccccc1C(=O)NCCC(=O)N1CC(=O)Nc2ccccc21 | -10.9 | 0.7 | 6.1 | 94.0 | + | i | 0.3
Cn1c(=O)c2nc3ccccc3nc2n(C)c1=O | -1.6 | -0.5 | -22.2 | 102.0 | i | · | ·
O=C(Nc1ccccc1Cl)c1cc(C2CCCN(S(=O)(=O)c3cccs3)C2)on1 (centres undefined) | -3.1 | · | · | 107.0 | i | · | ·

Compound activity from PubChem.
